Source: PubChem
This is a sample that favours compounds with a hit; in the whole collection about 17% have one here.
TGFb SMAD3 inh: TGF-b pathway inhibition | HepG2 CAGA-GFP TGF-b/SMAD3 reporter, GFP fluorescence, 18 h; TGF-beta stimulated, 500 pg/mL final | Potency, µM (highest dose often 46.1 µM), inactives show top-dose activity, negative = inhibition, most hits filed as inhibitors | 410,000 tested, 1.2% active; also: % is scaled to controls: 0 for no effect and ±100 for the full control effect; nearly all actives have a fitted effect of over 65% in size
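TGF-beta reporter screen: HEPG2 CAGA-GFP, 1% FBS, 500 pg/mL TGF-beta final, 18 h; per-cell GFP summed per well; curves fitted and categorized by class.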
HT1080 IDH1KD tx: HT-1080 IDH1 knockdown cell toxicity (counter line); HT-1080 IDH1 knockdown viability, ATP luminescence, 48 h; AID 686971; Potency, µM (highest dose often 46.1 µM), for inactives: at the top dose activity, negative = toxicity, most hits filed as cytotoxic; 360,000 tested, 2% active;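 also: 0% = DMSO wells and -100% = cell-free medium wells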
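CellTiter-Glo luminescence after 48 h compound exposure at 37 degrees C of IDH1-knockdown HT-1080 cells in 5% FBS RPMI. %Activity scaled between DMSO wells and cell-free media wells, with curves fitted and assigned curve classes.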
HT1080NT lethal: kills 2HG-producing HT-1080-NT fibrosarcoma cells | HT-1080-NT fibrosarcoma viability, CellTiter-Glo ATP luminescence, 48 h | Potency, µM (series often up to 46.1 µM), inactives show top-dose activity, negative = less viability, hits mostly cytotoxic | 360,000 tested, 1.6% active | AID 686970;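 also: NT is the 2HG producing partner of a matched IDH1 knockdown line; 0% = DMSO-treated cells and -100% = media-only wells without cells; nearly all actives have a fitted effect of over 55% in size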
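HT-1080-NT fibrosarcoma cells (2HG-overproducing), 750 cells/well in RPMI with 5% FBS, dosed after 2 h and incubated 48 h at 37C. CellTiter-Glo luminescence normalized to DMSO and no-cell wells; concentration-response curves fitted and classed.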
HepG2 tox: counter-screen for TGF-b inhibitors: cytotoxicity in HepG2 cells. HepG2 CAGA-GFP viability, ATP luminescence, 18 h. Potency, µM (doses to about 46.1 µM), without a hit: at the top dose activity change, negative = cytotoxicity, actives largely listed as cytotoxic. 410,000 tested, 0.76% active
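CellTiter-Glo luminescence gave cytotoxicity after 18 hours at 37 degrees C. The cells were HepG2 CAGA-GFP in 1% FBS DMEM, stimulated with 500 pg/mL TGF-beta after compound addition. %Activity was normalised to no-cell wells (complete cell-killing) and DMSO (no toxicity), and curves were fitted and classified.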
TDP1 cell noCPT: qHTS for Inhibitors of human tyrosyl-DNA phosphodiesterase 1 (TDP1): qHTS in cells in absence of CPT; DT40 Tdp1-/- hTDP1 cells, no CPT, ATP luminescence, 48 h; Potency, µM (series often up to 46.2 µM), without a hit: at the highest dose activity change, negative = growth inhibition, hits mostly inhibitors; 420,000 tested, 15% active; also: % is scaled to controls: 0 for no effect and ±100 for the full control effect; nearly all actives have a fitted effect of over 55% in size
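Chicken DT40 Tdp1-/- cells stably complemented with human TDP1 were seeded at 400 cells/well with DMSO in place of 20 nM camptothecin. After compound pinning, cells grew at least 48 hr at 37 °C; viability read by CellTiter-Glo luminescence.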
DT40 TDP1 CPT: growth inhibition of DT40 Tdp1-/-;hTDP1 cells with camptothecin (screen for TDP1 inhibitors); chicken DT40 Tdp1-/-;hTDP1 cells + 20 nM CPT, ATP luminescence, 48 h; Potency, µM (doses to about 46.2 µM), without a hit: at the top dose activity change, negative = growth inhibition, hits mostly inhibitors; 420,000 tested, 12% active; AID 686979; also: % is scaled to controls: 0 for no effect and ±100 for the full control effect; nearly all actives have a fitted effect of over 55% in size
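Chicken DT40 Tdp1-/- cells stably complemented with human TDP1 were seeded at 400 cells/well in medium containing 20 nM camptothecin, exposed to pin-transferred compounds, and grown at 37 °C for at least 48 hr. Viability was read as ATP luminescence.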
* marks the source's active call; other numbers are inactive results; ? = inconclusive; / = no result shown; [ ] = remark or other dose. Calls follow the shape of the dose curve; as a rule, active = well fitted curve in the direction sought with a large enough effect; inconclusive = small, poorly fitted or top-dose-only effect, or another doubt; inactive = no such curve, though single readings can be large; an effect the other way counts as inactive or inconclusive. Potency is read from the fitted curve at half-maximal effect.

SMILES | TGFb SMAD3 inh | HT1080 IDH1KD tx | HT1080NT lethal | HepG2 tox | TDP1 cell noCPT | DT40 TDP1 CPT
CCOC(=O)C1CCN(CC(C)(C)NS(=O)(=O)c2ccc(C)cc2)CC1 | 17.4% | -2.8% | -16.2% | 3.1% | -25.3% | 1.4%
COc1cc(OC)c2c(-c3ccccc3)cc(=O)oc2c1C(CCN1CCCCC1)c1ccc(N(C)C)cc1 (stereo not drawn) | ? | -29.2% | -20.9% | -69.5% | 14.6µM* | 10.3µM*
Cn1cc(C2=C(c3cn(CCCSC(=N)N)c4ccccc34)C(=O)NC2=O)c2ccccc21 | 0.708µM* | / | / | 2µM* | 0.708µM* | 0.631µM*
O=C(CCl)N1CCN(C(=O)C2COc3ccccc3O2)CC1 (stereo not drawn) | -13.1% | 23.1µM* | ? | -15.0% | 3.66µM* | ?
CC1=CC(=O)C=C(C)C1=NOC(=O)c1cccc([N+](=O)[O-])c1 | -5.3% | -18.8% | 0.1% | -2.3% | ? | 10.3µM*
CCc1nc2c(OCc3ccc(Cl)cc3Cl)cccn2c1N(C)C(=O)CC(C)C | ? | ? | 25.9µM* | 11.2µM* | 6.51µM* | ?
Cn1nnnc1SCC(=O)NC1CCCC1 | 6.7% | -0.1% | 3.9% | 17.3% | -13.8% | 6.9%
O=C(N=C1SC2CS(=O)(=O)CC2N1CCc1ccc(F)cc1)C1CCCCC1 (stereo not drawn) | 1.5% | 13.4% | 1.5% | 12.9% | -4.3% | -20.8%
COc1cccc(C2CC(c3cccs3)=NN2C(=O)CSc2nc3ccccc3s2)c1OC (stereo not drawn) | ? | 2.2% | 10.1% | -30.7% | 13µM* | 14.6µM*
Cc1ccc(C)c(N2CCN(c3cc(C)nc4c(-c5ccc(Cl)cc5)c(C)nn34)CC2)c1 | / | / | / | 0.1% | -7.9% | 9.6%
Cc1ccc(Sc2nc(-c3ccccc3)nnc2C(F)(F)F)cc1 | 16.7% | 9.2% | 0.2% | 8.7% | 20.6µM* | 20.6µM*
O=C(CCCC1=NS(=O)(=O)c2ccccc2N1)Nc1ccccc1 | -0.2% | -4.8% | 2.9% | -16.5% | -16.7% | 2.8%
COc1ccc(C2=NS(=O)(=O)N(C)C(C(=O)Nc3ccc(OC)c(OC)c3)=C2)cc1 | ? | 0.7% | 0.6% | -3.7% | 16.4µM* | ?
O=C(NC(=S)Nc1ccc(-c2ccccc2)cc1)c1ccccc1 | -9.5% | 0.2% | 7.1% | -9.9% | ? | -24.6%
COc1ccc(C(=O)N2CCCC(CCC(=O)NCc3ccc(F)c(F)c3)C2)o1 (stereo not drawn) | -6.7% | 1.3% | -12.1% | -1.3% | -26.2% | -25.5%
CC1C/C(=C/c2cccn2C)C(=O)/C(=C/c2cccn2C)C1 (stereo not drawn) | 110.3% | ? | ? | -99.6% | 23.1µM* | 23.1µM*
CCN(CC)C(=O)COc1coc(CN2CCN(c3ccccc3F)CC2)cc1=O | -12.9% | 1.9% | -0.3% | 0.8% | -3.9% | -7.9%
Oc1c(C(Nc2cccc(C(F)(F)F)c2)c2ccncc2)ccc2cccnc12 (stereo not drawn) | -18.2% | ? | -29.1% | -47.5% | 18.4µM* | 16.4µM*
CSc1ccc(NC(=O)C2(C)CCN2C(=O)C2(c3ccccc3)CC2)cc1 (stereo not drawn) | ? | -22.1% | ? | -47.0% | ? | 18.4µM*
N#Cc1ccc(Cl)cc1NC(=O)COC(=O)c1ccc(S(=O)(=O)N2CCCC2)cc1 | 0.8% | -17.9% | -12.1% | 0.2% | 2.1% | 20.0%
Fc1ccc(CNc2ncnc3cc(Cl)ccc23)cc1 | ? | -4.0% | -19.2% | -49.0% | ? | ?
COc1cccc(Nc2nc(N)c([N+](=O)[O-])c(NCc3ccccc3)n2)c1 | ? | ? | -16.6% | -36.6% | ? | ?
CCc1cccc(NC(=O)CC(c2ccc(OC)cc2)N2Cc3ccccc3C2=O)c1 (stereo not drawn) | 3.0% | / | / | -13.8% | 16.4µM* | 20.6µM*
COCC(=O)Nc1cccc(C(F)(F)F)c1 | 10.3% | -2.7% | -0.5% | 0.5% | -17.0% | -0.1%
C=C(C)CSc1nc2c(c(=O)[nH]c(=O)n2C)n1Cc1ccccc1 | 0.5% | -10.6% | -2.9% | -11.7% | ? | ?
SMILES | TGFb SMAD3 inh | HT1080 IDH1KD tx | HT1080NT lethal | HepG2 tox | TDP1 cell noCPT | DT40 TDP1 CPT
CCC(=O)C1=C(c2ccccc2)N(C(=O)CC)n2c(nnc2C2CCCCC2)S1 | -0.4% | / | / | -16.8% | -2.5% | 8.9%
CC(C)NC(=O)c1cc(-c2cccs2)nc2ccccc12 | -10.1% | 1.9% | -3.8% | -0.7% | 0.1% | 1.0%
COc1ccc2oc3cc(C)[n+]([O-])c(-c4ccc(C)cc4)c3c2c1 | ? | -12.9% | -2.8% | -18.3% | 0.206µM* | ?
CC[C@]12c3[nH]c4ccc(Cl)cc4c3CCN1C(=O)[C@@H](CC(=O)NCCc1ccccn1)C[C@@H]2C(=O)N1CCN(C(=O)C2CC2)CC1 | -28.8% | 1.9% | 1.1% | 0.0% | ? | ?
O=C(Cc1cccc(C(F)(F)F)c1)N1CCCC1 | 3.8% | 4.3% | 19.2% | -2.4% | ? | 5.4%
COc1ccc(CCNC(=O)Nc2ccc3c(c2)c(=O)n(C)n3Cc2ccc(F)cc2)cc1OC | -8.0% | 11.6% | 25.0% | -23.0% | ? | ?
CCc1nc2c(OCC3COc4ccccc4O3)cccn2c1N(C)C(=O)c1ccccc1F (stereo not drawn) | -3.0% | 9.1% | ? | -6.8% | 20.6µM* | 20.6µM*
